# The supplement of paper PMC12636033
# ± gives the standard deviation of the averaged measurements. The full ranking holds about 33,000 sequences; the median of “E-score (rank enrichment, -0.5 to 0.5)” is about -0.0043, and the highest 2% start at about 0.24. What follows is part of a selection rich in the highest values, with near analogues and random picks from the rest.
# Test system: 2Sp-muMax20 (muMax20 with two 2,6-bis(methyl)pyridine Cys staples)
# Assay: PBM 8-mer E-score (E-score (rank enrichment, -0.5 to 0.5)); higher = stronger preferential binding
# Method: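 Protein binding microarray (universal PBM chip covering all 10-mers in fixed probe flanks) with chemically synthesized human Max(13-93) bHLH-LZ analogs (not full-length Max) bearing noncanonical residues (hArg, Tha, Aib, Nle at 65) and aromatic Cys staples. Read-out per 8-mer (and its reverse complement): E-score (rank-based enrichment, -0.5 to 0.5) and Z-score of median probe intensity.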
row,Sequence,PBM 8-mer E-score
1,ATAAAACG,0.145 ± 0.057
2,TCTTCGCA,0.0987 ± 0.026
3,AATGCGTC,-0.0127 ± 0.03
4,ATCCAGTG,-0.0872 ± 0.065
5,CTCTTCCC,-0.062 ± 0.011
6,ATATTAAT,0.318 ± 0.08
7,CCCGCCAG,-0.131 ± 0.01
8,ACTATAAA,0.115 ± 0.014
9,CATGTATA,0.165 ± 0.0069
10,ATACATTG,0.106 ± 0.029
11,AAATGCTG,0.0946 ± 0.018
12,TGTGAAAA,0.289 ± 0.035
13,GTATAAGA,0.171 ± 0.024
14,CATGGCCA,0.0303 ± 0.016
15,AACCTCTG,-0.064 ± 0.059
16,CGCATGCC,0.189 ± 0.053
17,AAGTTCTA,0.0127 ± 0.022
18,GAAGGAGA,0.246 ± 0.023
19,AATGTAAT,0.189 ± 0.0034
20,ATAACACG,0.269 ± 0.011
21,GTTCTTTA,0.000435 ± 0.15
22,CCAATAAA,0.211 ± 0.035
23,CGATAAGC,-0.0518 ± 0.16
24,AGAGCCCG,-0.276 ± 0.012
25,AGTAACAG,0.09 ± 0.031

row,Sequence,PBM 8-mer E-score
1,GATAATGA,0.00488 ± 0.095
2,CATGCTTA,0.223 ± 0.018
3,ATAATGTA,0.261 ± 0.054
4,CAAGGACC,-0.223 ± 0.048
5,ACCCACCC,0.424 ± 0.043
6,ATGCATTA,0.319 ± 0.0086
7,ACGCCCTA,-0.000715 ± 0.088
8,ATATTGAA,0.0994 ± 0.059
9,ACCATGTC,0.0986 ± 0.05
10,ATCTAAGA,-0.0722 ± 0.047
11,CGGCGGAG,-0.149 ± 0.039
12,ATATAAAT,0.251 ± 0.037
13,ACAGATGT,0.0497 ± 0.021
14,AGCGCTAA,-0.0615 ± 0.022
15,CCCCAGTC,0.0489 ± 0.031
16,ATCCCCAA,0.274 ± 0.036
17,ACGTGCCC,0.1949 ± 0.0017
18,ATGTGAAA,0.319 ± 0.026
19,ACACCGCT,-0.116 ± 0.068
20,CCGTCGGC,-0.232 ± 0.016
21,TACATATA,0.262 ± 0.09
22,AAATCGTG,0.0374 ± 0.006
23,AGAGCACG,0.134 ± 0.077
24,GGGTGCAC,-0.0471 ± 0.01
25,AGTTGCAG,0.122 ± 0.058

row,Sequence,PBM 8-mer E-score
1,AATATGGT,0.0878 ± 0.052
2,GGCGCGCC,-0.0216 ± 0.12
3,GGGGGGGA,-0.1747 ± 0.00091
4,AATTCCCC,0.123 ± 0.015
5,AAATTGAA,0.24 ± 0.083
6,GCCGCCCA,-0.111 ± 0.053
7,AAAAGAAA,0.0569 ± 0.052
8,CTACAGTA,0.136 ± 0.017
9,ATAAATTG,0.106 ± 0.026
10,CAATGACA,0.128 ± 0.054
11,AAATATAT,0.3135 ± 0.00093
12,TCGGTTAA,-0.144 ± 0.038
13,AGATTATG,-0.00069 ± 0.061
14,GCGCCCCA,0.135 ± 0.0094
15,GACGGGCA,-0.0942 ± 0.011
16,GATTAACA,0.174 ± 0.046
17,CGAGAAAA,-0.0823 ± 0.086
18,CAACTATA,0.203 ± 0.018
19,AACTATTA,0.169 ± 0.027
20,ACACCATG,0.0073 ± 0.025
21,GACCGACA,-0.18 ± 0.052
22,ATCTACTC,-0.0118 ± 0.032
23,GTTGATTA,0.25 ± 0.057
24,CGGCGGCA,-0.192 ± 0.016
25,CCACGCGA,0.112 ± 0.0062

row,Sequence,PBM 8-mer E-score
1,GACTATGC,0.0616 ± 0.023
2,ATGATGTA,0.131 ± 0.049
3,ATGACTTA,0.0917 ± 0.049
4,AGAATGCA,0.0925 ± 0.055
5,CATGTGGC,0.173 ± 0.13
6,TCACGTGA,0.438 ± 0.0011
7,GGCGTGCA,0.11 ± 0.047
8,GAAAGTCA,-0.0504 ± 0.065
9,AGATACCC,0.264 ± 0.0095
10,ACGCATAG,-0.0802 ± 0.035
11,AACATAGG,0.0986 ± 0.084
12,AAACTGGC,-0.0533 ± 0.0029
13,CAATAATG,0.0692 ± 0.049
14,CAAAGCGC,-0.0804 ± 0.097
15,ACCCCAAC,0.2 ± 0.075
16,CGTGGCAA,-0.135 ± 0.016
17,CGGCACCC,-0.139 ± 0.13
18,GGCACTGA,-0.138 ± 0.064
19,AGCATGAA,0.174 ± 0.04
20,GATATATA,0.204 ± 0.027
21,AAAATTAT,0.252 ± 0.027
22,ACGTGAAA,0.243 ± 0.025
23,CCTTATGC,0.0835 ± 0.078
24,CATATTAG,0.222 ± 0.025
25,AATCAGCC,0.0385 ± 0.041

row,Sequence,PBM 8-mer E-score
1,AACCGGAA,-0.0983 ± 0.0079
2,GCGAGGGA,0.0348 ± 0.068
3,ACGGGTGC,-0.0393 ± 0.032
4,ATATTATC,0.0885 ± 0.023
5,CACAGGGC,-0.258 ± 0.027
6,GGTGATTA,0.0438 ± 0.06
7,AGGGTGGG,0.245 ± 0.073
8,GCTAACAA,-0.0747 ± 0.062
9,CATAGCAC,0.301 ± 0.019
10,ATCCCAAA,0.0771 ± 0.056
11,GCTATATA,0.149 ± 0.013
12,AGCAAGAT,-0.0742 ± 0.058
13,ACAATACA,0.0638 ± 0.061
14,ATGGCATC,0.193 ± 0.081
15,CTGCATTC,-0.000675 ± 0.052
16,ATGCTTTG,0.239 ± 0.036
17,CGCGAGGC,-0.0315 ± 0.0085
18,CATGCGTA,0.291 ± 0.02
19,CTAATTAC,0.108 ± 0.024
20,ATAACTAA,0.174 ± 0.018
21,ATAACTTG,0.241 ± 0.012
22,ATGCGGTC,-0.0281 ± 0.033
23,CAAATCAA,0.237 ± 0.0084
24,CATAATCA,0.122 ± 0.058
25,ATCACGCA,0.00557 ± 0.0074

row,Sequence,PBM 8-mer E-score
1,ATACGTGA,-0.0748 ± 0.062
2,TACGTGCA,0.105 ± 0.013
3,AGAATTTA,0.284 ± 0.096
4,AGTAGAAT,0.286 ± 0.011
5,TGAATCAA,0.1418 ± 0.00071
6,CATATAGA,0.182 ± 0.038
7,CCCCACGC,0.095 ± 0.036
8,CTGAAGGC,-0.247 ± 0.05
9,CCACGTTA,0.252 ± 0.044
10,CTAACTAA,0.0344 ± 0.032
11,TAAATGTA,0.281 ± 0.054
12,CTCTCAGA,-0.148 ± 0.12
13,AACATAAA,0.164 ± 0.097
14,CGCGTGTC,0.139 ± 0.067
15,ATATAGGG,0.0694 ± 0.043
16,ATAACATG,0.229 ± 0.027
17,CCCACCCA,0.364 ± 0.023
18,CCTAGTTA,0.0579 ± 0.045
19,CTAATTGA,-0.0167 ± 0.015
20,CCAGAAAA,-0.0128 ± 0.11
21,CTATGATA,0.0216 ± 0.058
22,ATACTGTC,0.183 ± 0.041
23,GTATTATA,0.259 ± 0.053
24,TGACACCA,-0.0859 ± 0.034
25,CACCTTTA,-0.0135 ± 0.041

row,Sequence,PBM 8-mer E-score
1,CGTATGCC,-0.0525 ± 0.034
2,AGCGTATA,0.0565 ± 0.04
3,CCCCTTCA,0.248 ± 0.1
4,ATAACAGG,-0.0186 ± 0.03
5,AAAAGCGC,0.236 ± 0.064
6,ACTCGGGC,-0.209 ± 0.095
7,CAGCAACG,-0.129 ± 0.075
8,ATATCAGG,0.239 ± 0.032
9,CTTAAGTC,-0.0675 ± 0.033
10,GTGGGCGA,0.263 ± 0.088
11,GCAACCGA,-0.233 ± 0.078
12,ACCAAACC,0.0152 ± 0.034
13,ATTATGCC,0.128 ± 0.012
14,AAGCATGA,0.0552 ± 0.075
15,AAAAGCGA,0.147 ± 0.046
16,ACACGTGT,0.421 ± 0.015
17,ATTAAGGC,0.0884 ± 0.038
18,CCATAATA,0.161 ± 0.054
19,AATAATGG,0.126 ± 0.043
20,CTATGAGC,-0.0207 ± 0.088
21,GATACGCA,0.0806 ± 0.032
22,CATGCACC,0.161 ± 0.0063
